Source: PubChem (SRMLSC)
PMK inhibit: inhibitors of Streptococcus pneumoniae phosphomevalonate kinase | purified PMK, PK/LDH-coupled NADH absorbance 340 nm | inhibition, % at 10 µM | 65,000 compounds, 0.49% hits | AID 539;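 active means top-ranked compounds by inhibition in the single 10 µM screen, taking a fixed number of the strongest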
Spn DPM-DC inh: blocks S. pneumoniae diphosphomevalonate decarboxylase; 65,000 compounds, 0.49% hits; calls only at 10 µM; purified DPM-DC, PK/LDH coupled NADH fluorescence; AID 556;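 active means the 320 compounds with the highest percent inhibition in the single-dose primary screen, excluding strongly autofluorescent ones, cut at about 32% in these data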;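 further: kinetic rate of NADH fluorescence loss reporting ADP formed by the decarboxylase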
MK inhibit: inhibitors of Streptococcus pneumoniae mevalonate kinase. purified MK, PK/LDH-coupled NADH absorbance 340 nm. inhibition, % at 10 µM. 65,000 compounds, 0.48% hits. AID 555;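 active means ranked among the strongest by inhibition in the single 10 µM screen, a fixed top-ranked set picked for dose follow-up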
Abs 340nm: absorbance at 340 nm; AID 708; 65,000 tested, under 10 active; compound absorbance at 340 nm, fold over control; fold change at 10 µM;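 active means at 10 µM dose, initial 340 nm absorbance at least 2 fold that of control wells; inactive means change under 2 fold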;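 further: initial absorbance extrapolated from kinetic A340 decline of NADH oxidation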
Fluor 339 460: intrinsic fluorescence of library compounds, ex339/em460 – biochemical, MLSMR library, data from DPM-DC assay, artefact control, profiling panel; compound autofluorescence, ex339/em460 nm, NADH buffer; active compounds read high; 1 = no-compound wells, NADH background; fluorescence fold increase at 10 µM; 65,000 compounds, 5.5% hits; AID 709;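 active means at 10 µM, mean starting fluorescence two-fold or more over control wells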;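 further: signal is the first read of a kinetic run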
NADH enzymes: blocks coupling enzymes of NAD/NADH assays | coupled PK/LDH NADH assays, four targets | IC50, µM (series often up to 10 µM) | 65,000 compounds, 0.02% hits | AID 774;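 active means single-dose screening hits from any of four coupled enzyme assays that gave an IC50 when retested across doses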;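 further: the DPM-DC format reads NADH fluorescence rather than 340 nm absorbance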
A number is an active result; - = inactive; . = not tested or not shown; + = active, no number. Sampled rows, rich in hits. Any-hit rate of the full collection: about 6.3%.

SMILES	PMK inhibit	Spn DPM-DC inh	MK inhibit	Abs 340nm	Fluor 339 460	NADH enzymes
COc1ccc2[nH]c(C(=O)O)c(NS(=O)(=O)c3ccc(OC)c(OC)c3)c2c1	-	-	-	-	2.2	-
O=C1C(Cl)=C(NCC2CCCO2)C(=O)N1CCc1ccccc1 (stereo not drawn)	-	-	-	-	-	-
CCN(CCNC(=O)c1cc(C)nn1-c1ccccc1)c1ccccc1	-	-	-	-	-	-
O=C(N1CCOCC1)N1CCN(S(=O)(=O)c2ccccc2)C1	-	-	-	-	-	-
CC1(C)Cc2c(C#N)c(NCC3CCCO3)nc(-c3ccco3)c2CO1 (stereo not drawn)	-	.	-	-	2.3	-
COc1cc2c(cc1OC)C(C(=O)Nc1ccc3c(c1)OCCO3)C(c1cccnc1)N(C)C2=O (stereo not drawn)	-	-	-	-	-	-
C=CCn1c2ccccc2c2nnc(SCc3ccc4nonc4c3)nc21	-	-	-	-	-	-
Fc1ccccc1Cn1nnc2c(-n3ccnc3)ncnc21	-	-	-	-	-	-
COc1ccccc1N1CCN(C/C=C/c2ccc(N(C)C)cc2)CC1	-	-	-	-	-	-
CC1(C)Cc2c(C#N)c(N3CCN(C(=O)c4ccco4)CC3)nc(Cc3ccccc3)c2CO1	-	.	-	-	2.2	-
Cc1cc(N2CCN(C)CC2)nc2ccc(NC(=O)CCC(=O)NCCC3=CCCCC3)cc12	-	-	-	-	3.8	-
Cc1ccc2c(c1)-c1cc(C)nn1C(c1sccc1C)N2 (stereo not drawn)	-	-	-	-	2.2	-
N#CCSc1nnc(COc2ccc3ccccc3c2)o1	-	-	-	-	-	-
Cc1ccc(-c2nc3ccccc3o2)cc1NC(=O)c1ccc2c(c1)OCO2	-	-	-	-	-	-
COc1ccc2cc(C#N)c(NC(C)C)nc2c1	-	.	-	-	2.6	-
CCOC(=O)c1ccc2[nH]c(C)cc(=O)c2c1	-	.	-	-	2.1	-
COc1cccc(-n2nnnc2SCC(=O)c2cc(OC)ccc2OC)c1	-	-	-	-	2.4	-
O=C(CN(Cc1ccc2c(c1)OCO2)C(=O)c1cnsn1)NC1CCCC1	-	-	-	-	-	-
c1ccc(Nc2cc(-c3ccccc3)nc3ncnn23)cc1	-	-	-	-	-	-
Cc1ccc2oc(-c3ccc(NC(=O)c4ccc5c(c4)OCO5)cc3)nc2c1	-	.	-	-	3.7	-
Cc1ccc(C)c2[nH]c(=O)c(CCNC(=O)c3ccc(S(=O)(=O)N(C)C)cc3)cc12	-	-	-	-	-	-
COc1ccc2cc3cc(C(=O)NCC4COc5ccccc5O4)oc3nc2c1 (stereo not drawn)	-	.	-	-	5.01	-
COc1cc(OC)nc(NC(=O)CSc2nnc(-c3ccccc3)n2C2CCCCC2)n1	-	-	-	-	-	-
CCC(c1nnnn1Cc1ccc(F)cc1)N(CCCO)Cc1cc2cc3c(cc2[nH]c1=O)OCO3 (stereo not drawn)	-	-	-	-	2.25	-
Cc1oc2cc(O)ccc2c(=O)c1Oc1ccccc1	-	.	-	-	2.2	-
SMILES	PMK inhibit	Spn DPM-DC inh	MK inhibit	Abs 340nm	Fluor 339 460	NADH enzymes
Nn1c(CSc2nc3ccccc3o2)nnc1CSc1nc2ccccc2o1	-	-	-	-	-	-
C=CCOc1cccc(C2/C(=C(/O)c3ccccc3)C(=O)C(=O)N2CCCN2CCOCC2)c1 (stereo not drawn)	-	-	-	-	-	-
CC(C)C(NS(=O)(=O)c1ccc2c3c(cccc13)C(=O)N2)C(=O)O (stereo not drawn)	-	.	-	-	2.2	-
COc1ccc2cc3cc(C(=O)N4CCN(Cc5ccc6c(c5)OCO6)CC4)oc3nc2c1	-	.	-	-	5.03	-
O=C(O)c1c(-c2ccccc2)c2oc3ccccc3c2[nH]c1=O	-	+	-	-	3.6	-
CN(C)/C=N/c1c(C#N)cnn1-c1ccccc1	-	-	-	-	-	-
Cc1cccc2[nH]c3c(=O)n(CCN4CCNCC4)cnc3c12	-	-	-	-	2.5	-
CCOC(=O)C1=C(C)NC2=C(C(=O)CCC2)C1c1ccsc1 (stereo not drawn)	-	-	-	-	2.5	-
COc1ccc(CN(C#N)c2nc(SC)nc(N(C)C)n2)cc1	-	-	-	-	-	-
CC1(C)CC(=O)C(C=NCCN2CCN(C(=O)c3ccccc3)CC2)=C(O)C1	-	-	-	-	-	-
Cc1cc(=O)oc2c(C)c(OCC(=O)N(C)C)ccc12	-	.	-	-	3.4	-
CCc1ccccc1OCc1nnc(N)s1	-	-	-	-	-	-
